PubChem BioAssay (Tox21)
Where “and” joins values, the source holds several entries; their conditions need not be identical. Identical values can stand only once. Results filed as inconclusive are left out. Calls of active or inactive are those of the source. Unless noted, calls come from the whole dose curve; as a rule, active = well fitted curve in the direction sought with a large enough effect in the repeat runs; inconclusive = weak or mixed curves; inactive = no such curve, though single readings can be large; an effect the other way counts as inactive or inconclusive.

Columns and labels:
[1] = qHTS assay to identify aromatase inhibitors - cell viability counter screen (AID 743084);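 note: cells stimulated with testosterone during compound exposure; nearly all actives have a fitted effect of over 55% in size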; note: potency is the fitted concentration of half-maximal effect
[2] = molecular target: Aryl hydrocarbon receptor (Homo sapiens) (UniProt P35869); test: qHTS assay to identify small molecule that activate the aryl hydrocarbon receptor (AhR) signaling pathway (AID 743085);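 note: HG2L7.5c1 human HepG2 liver cells with stably integrated DRE-driven firefly reporter; series mostly up to about 70 µM; nearly all actives have a fitted effect of over 15% in size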
Chain of Aryl hydrocarbon receptor (Homo sapiens) (P35869 whole entry, looked up): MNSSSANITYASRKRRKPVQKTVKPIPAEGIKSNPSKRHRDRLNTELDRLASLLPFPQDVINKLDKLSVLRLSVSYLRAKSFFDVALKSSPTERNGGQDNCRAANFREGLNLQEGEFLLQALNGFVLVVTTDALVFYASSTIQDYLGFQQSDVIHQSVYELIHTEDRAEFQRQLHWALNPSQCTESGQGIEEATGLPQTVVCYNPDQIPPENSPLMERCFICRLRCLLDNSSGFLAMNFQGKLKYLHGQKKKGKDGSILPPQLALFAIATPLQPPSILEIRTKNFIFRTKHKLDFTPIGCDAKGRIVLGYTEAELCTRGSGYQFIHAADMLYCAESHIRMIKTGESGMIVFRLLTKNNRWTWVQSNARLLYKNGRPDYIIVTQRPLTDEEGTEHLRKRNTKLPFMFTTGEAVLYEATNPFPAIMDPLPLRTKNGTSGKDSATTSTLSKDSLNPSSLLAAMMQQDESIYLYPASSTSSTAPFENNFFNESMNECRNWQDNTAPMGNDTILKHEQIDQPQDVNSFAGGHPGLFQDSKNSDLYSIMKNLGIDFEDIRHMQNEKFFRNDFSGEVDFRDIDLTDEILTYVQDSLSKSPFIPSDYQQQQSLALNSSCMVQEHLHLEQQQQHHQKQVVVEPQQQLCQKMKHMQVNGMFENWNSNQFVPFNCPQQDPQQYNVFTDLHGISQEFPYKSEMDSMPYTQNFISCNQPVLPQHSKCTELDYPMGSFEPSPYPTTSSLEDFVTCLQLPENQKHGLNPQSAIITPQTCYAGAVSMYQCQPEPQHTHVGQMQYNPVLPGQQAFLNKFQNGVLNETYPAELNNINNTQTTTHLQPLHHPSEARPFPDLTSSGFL
Method in brief: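 24 h compound exposure, 37C, HepG2-derived HG2L7.5c1 cells with DRE-responsive luciferase. Readouts: fluorescence viability, then luminescence at room temperature after 30 min.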

[3] = qHTS assay to identify small molecule antagonists of the peroxisome proliferator-activated receptor gamma (PPARg) signaling pathway - cell viability counter screen (AID 743194); note: nearly all actives have a fitted effect of over 55% in size
Method in brief: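 PPARg-UAS-bla HEK293H cells were plated, rested 5 h at 37 C, then treated with compounds plus rosiglitazone (50 nM final) for 17 h at 37 C; viability was then read by CellTiter-Glo luminescence after 30 min at room temperature.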

[4] = qHTS assay for small molecule agonists of the antioxidant response element (ARE) signaling pathway - cell viability counter screen (AID 743203; calls by dose curve; note: nearly all actives have a fitted effect of over 55% in size)
Method in brief: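 HepG2 cells carrying ARE-driven beta-lactamase; 2,000 cells/well; 5 hrs plating; compound pinned from DMSO; 16 hrs 37C/5% CO2; CellTiter-Glo added; 30 min RT; luminescence.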

[5] = qHTS assay for small molecule activators of the heat shock response signaling pathway - cell viability counter screen (AID 743209); note: nearly all actives have a fitted effect of over 50% in size; note: potency is the fitted concentration of half-maximal effect
Method in brief: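 Luminescence from CellTiter-Glo, added after the beta-lactamase FRET read, gave the viability signal. Cells were HSE-bla HeLa treated with DMSO-dissolved compounds for 5 h at 37 C following overnight plating.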

[6] = qHTS assay for small molecule activators of the heat shock response signaling pathway (AID 743210; active = well fitted activation curve with a large enough effect in the signal ratio in the repeat runs, with a control signal flat, not every such curve was filed as active; the % refers to the signal ratio;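 note: HeLa cells with beta-lactamase reporter driven by heat shock elements; series mostly up to about 63 µM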)
Method in brief: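 Reporter gene assay: HeLa cells stably bearing an HSE-bla construct, compound treatment 5 h at 37 C, LiveBLAzer substrate 2.5 h at RT, fluorescence intensity.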

[7] = molecular target: Vitamin D3 receptor (Homo sapiens) (UniProt P11473); test: qHTS assay to identify small molecule agonists of the vitamin D receptor (VDR) signaling pathway (AID 743222; calls by dose curve)
Chain of Vitamin D3 receptor (Homo sapiens) (P11473 whole entry, looked up): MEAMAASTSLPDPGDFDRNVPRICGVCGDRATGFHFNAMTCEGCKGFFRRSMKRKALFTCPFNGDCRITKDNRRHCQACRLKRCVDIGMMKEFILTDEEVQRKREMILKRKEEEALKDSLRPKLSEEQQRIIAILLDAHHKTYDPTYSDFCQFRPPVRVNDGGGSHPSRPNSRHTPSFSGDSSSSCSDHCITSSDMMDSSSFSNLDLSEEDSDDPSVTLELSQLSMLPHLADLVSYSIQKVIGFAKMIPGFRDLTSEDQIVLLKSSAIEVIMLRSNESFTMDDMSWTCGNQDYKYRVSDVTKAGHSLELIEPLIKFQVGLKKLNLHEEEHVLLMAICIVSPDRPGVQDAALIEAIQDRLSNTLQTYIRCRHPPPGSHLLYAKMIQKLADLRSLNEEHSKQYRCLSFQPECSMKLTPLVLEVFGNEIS
Method in brief: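 VDR-bla cells, 2,000/well; 4 h preincubation 37C; cpd (DMSO) 16 h; LiveBLAzer B/G substrate 2 h RT; fluorescence intensity read.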

[8] = molecular target: Vitamin D3 receptor (Homo sapiens) (UniProt P11473); test: qHTS assay to identify small molecule antagonists of the vitamin D receptor (VDR) signaling pathway (AID 743223; active = well fitted inhibition curve with a large enough effect in the signal ratio in the repeat runs, not every such curve was filed as active; the % refers to the signal ratio)
Method in brief: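 Agonist 1alpha,25-dihydroxyvitamin D3 (3 nM in well) was added with each compound to VDR-bla cells preincubated 4 h. Cells stood 16 h at 37C, then FRET substrate 2 h at room temperature; fluorescence intensity recorded.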

[9] = molecular target: Peroxisome proliferator-activated receptor gamma (Homo sapiens) (UniProt P37231); test: qHTS assay to identify small molecule agonists of the peroxisome proliferator-activated receptor gamma (PPARg) signaling pathway (AID 743094; active = well fitted activation curve with a large enough effect in the signal ratio in the repeat runs, not every such curve was filed as active; the % refers to the signal ratio)
Chain of Peroxisome proliferator-activated receptor gamma (Homo sapiens) (P37231 whole entry, looked up): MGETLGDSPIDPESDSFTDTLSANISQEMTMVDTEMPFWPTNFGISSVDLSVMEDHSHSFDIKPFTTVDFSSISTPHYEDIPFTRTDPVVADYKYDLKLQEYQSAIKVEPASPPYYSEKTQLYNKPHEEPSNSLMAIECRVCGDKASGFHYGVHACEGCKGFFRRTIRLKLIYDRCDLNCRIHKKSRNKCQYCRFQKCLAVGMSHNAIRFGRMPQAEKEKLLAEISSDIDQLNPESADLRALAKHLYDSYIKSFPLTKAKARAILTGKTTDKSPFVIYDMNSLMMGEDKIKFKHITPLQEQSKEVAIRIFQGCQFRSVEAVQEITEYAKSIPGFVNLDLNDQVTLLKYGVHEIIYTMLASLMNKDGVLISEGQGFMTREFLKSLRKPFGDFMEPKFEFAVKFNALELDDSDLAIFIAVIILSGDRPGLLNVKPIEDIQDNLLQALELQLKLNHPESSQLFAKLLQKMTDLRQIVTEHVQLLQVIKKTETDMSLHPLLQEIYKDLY
Method in brief: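 Beta-lactamase FRET fluorescence was the read-out after a 1 h room-temperature substrate step, following 17 h compound treatment at 37C of HEK293H cells expressing a UAS-driven bla reporter responsive to PPARg.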

[10] = qHTS assay for small molecule agonists of the antioxidant response element (ARE) signaling pathway (AID 743202; active = well fitted activation curve with a large enough effect in the signal ratio in the repeat runs, not every such curve was filed as active; the % refers to the signal ratio; note: potency is the fitted concentration of half-maximal effect)
Method in brief: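 Compounds delivered in DMSO to ARE-bla HepG2 cells (2,000 cells/well, pre-incubated 5 h) and left 16 h at 37 C. LiveBLAzer B/G FRET substrate then added for 2 h at RT before fluorescence reading.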

[11] = molecular target: Peroxisome proliferator-activated receptor delta (Homo sapiens) (UniProt Q03181); test: qHTS assay to identify small molecule antagonists of the peroxisome proliferator-activated receptor delta (PPARd) signaling pathway (AID 743215; active = well fitted inhibition curve with a large enough effect in the signal ratio in the repeat runs, not every such curve was filed as active; the % refers to the signal ratio;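 note: cells stimulated with agonist L165041 at 300 nM final during compound exposure; series mostly up to about 62 µM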)
Chain of Peroxisome proliferator-activated receptor delta (Homo sapiens) (Q03181 whole entry, looked up): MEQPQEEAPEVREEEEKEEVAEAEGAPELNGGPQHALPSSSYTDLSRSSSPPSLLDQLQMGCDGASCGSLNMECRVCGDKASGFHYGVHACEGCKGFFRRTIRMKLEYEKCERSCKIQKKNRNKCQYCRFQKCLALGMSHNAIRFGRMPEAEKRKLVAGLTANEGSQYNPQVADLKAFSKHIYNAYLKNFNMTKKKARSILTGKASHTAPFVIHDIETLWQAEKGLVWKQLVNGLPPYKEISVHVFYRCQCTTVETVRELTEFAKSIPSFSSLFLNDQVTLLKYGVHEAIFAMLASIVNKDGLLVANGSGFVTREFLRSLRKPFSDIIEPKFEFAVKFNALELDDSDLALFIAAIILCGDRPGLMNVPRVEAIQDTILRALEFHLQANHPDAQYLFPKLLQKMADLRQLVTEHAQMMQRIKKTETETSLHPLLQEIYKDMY
Method in brief: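 Read-out is beta-lactamase FRET fluorescence, measured 2 h after substrate addition at room temperature. Beforehand, UAS-bla HEK293H cells carrying the PPARd reporter were exposed to compounds with L165041 at 300 nM final for 17 h at 37 C.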

[12] = molecular target: Bile acid receptor (Homo sapiens) (UniProt Q96RI1); test: qHTS assay to identify small molecule antagonists of the farnesoid-X-receptor (FXR) signaling pathway (AID 743217; active = well fitted inhibition curve with a large enough effect in the signal ratio in the repeat runs, not every such curve was filed as active; the % refers to the signal ratio; note: potency is the fitted concentration of half-maximal effect)
Chain of Bile acid receptor (Homo sapiens) (Q96RI1 whole entry, looked up): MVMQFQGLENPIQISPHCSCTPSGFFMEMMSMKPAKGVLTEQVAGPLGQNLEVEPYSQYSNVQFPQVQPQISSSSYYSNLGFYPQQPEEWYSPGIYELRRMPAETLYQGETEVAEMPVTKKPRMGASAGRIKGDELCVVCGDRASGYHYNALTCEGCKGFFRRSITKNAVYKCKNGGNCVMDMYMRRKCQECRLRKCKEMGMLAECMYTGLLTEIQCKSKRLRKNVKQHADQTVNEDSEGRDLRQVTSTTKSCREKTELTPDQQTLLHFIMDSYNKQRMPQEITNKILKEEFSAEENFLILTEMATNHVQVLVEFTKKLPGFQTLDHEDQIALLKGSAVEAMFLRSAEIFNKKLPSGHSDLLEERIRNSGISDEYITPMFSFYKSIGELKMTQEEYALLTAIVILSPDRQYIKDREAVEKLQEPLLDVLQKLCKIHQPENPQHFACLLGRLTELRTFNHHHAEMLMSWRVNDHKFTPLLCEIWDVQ
Method in brief: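 HEK 293T FXR-UAS-bla, 5000 cells/well; compound + CDCA 50 uM final; 16 h, 37 °C; B/G FRET substrate 2 h RT; fluorescence.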

[13] = molecular target: Bile acid receptor (Homo sapiens) (UniProt Q96RI1); test: qHTS assay to identify small molecule agonists of the farnesoid-X-receptor (FXR) signaling pathway (AID 743220; active = well fitted activation curve with a large enough effect in the signal ratio in the repeat runs, not every such curve was filed as active; the % refers to the signal ratio)
Method in brief: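 Beta-lactamase reporter under UAS control in GeneBLAzer FXR HEK 293T cells (5000/well) measured with LiveBLAzer FRET substrate after 2 h at room temperature. Compound exposure lasted 16 h at 37C.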

[14] = qHTS assay to identify small molecule antagonists of the farnesoid-X-receptor (FXR) signaling pathway - cell viability counter screen (AID 743221; active = well fitted cell-killing curve with a large enough effect in the repeat runs, not every such curve was filed as active; note: nearly all actives have a fitted effect of over 50% in size)
Method in brief: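 In GeneBLAzer FXR-UAS-bla HEK 293T cells stimulated with 50 uM chenodeoxycholic acid (final), compounds acted for 16 h at 37 C. Viability was assessed afterwards by CellTiter-Glo luminescence.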

[15] = qHTS assay to identify small molecule that activate the aryl hydrocarbon receptor (AhR) signaling pathway - cell viability counter screen (AID 743086);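 note: HepG2 liver cells carrying the AhR DRE luciferase reporter; series mostly up to about 70 µM; nearly all actives have a fitted effect of over 45% in size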
Method in brief: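 HepG2-AhR-luc (HG2L7.5c1) cells, 4000/well, were preincubated 5 h at 37C, exposed to compound in qHTS format for 24 hr at 37C, then given CellTiter-Fluor for 30 min; viability was read as fluorescence in the reporter wells.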

[16] = molecular target: Peroxisome proliferator-activated receptor gamma (Homo sapiens) (UniProt P37231); test: qHTS assay to identify small molecule antagonists of the peroxisome proliferator-activated receptor gamma (PPARg) signaling pathway (AID 743191; calls by dose curve; note: series mostly up to about 63 µM; nearly all actives have a fitted effect of over 30% in size)
Method in brief: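 GeneBLAzer PPARg UAS-bla HEK293H cells carrying a UAS-driven beta-lactamase reporter were plated at 3000 cells/well, preincubated 5 h at 37C, then given compound for 17 h at 37C; LiveBLAzer B/G FRET substrate was read after 1 h at room temperature.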

[17] = qHTS assay to identify small molecule agonists of the peroxisome proliferator-activated receptor delta (PPARd) signaling pathway - cell viability counter screen (AID 743211); note: nearly all actives have a fitted effect of over 55% in size; note: potency is the fitted concentration of half-maximal effect
Method in brief: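 Luminescent ATP viability assay (CellTiter-Glo, 30 min RT) in UAS-bla HEK293H cells carrying the PPAR delta reporter construct, 3000 cells/well, after a 17 h compound treatment at 37 C.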

[18] = qHTS assay to identify small molecule antagonists of the peroxisome proliferator-activated receptor delta (PPARd) signaling pathway - cell viability counter screen (AID 743213); note: nearly all actives have a fitted effect of over 50% in size; note: potency is the fitted concentration of half-maximal effect
Method in brief: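 Viability counter-screen, qHTS format: PPARd-bla HEK293H, L165041 300 nM final, 17 h compound exposure at 37 C, CellTiter-Glo luminescence after 30 min RT.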

[19] = qHTS assay to identify small molecule agonists of the farnesoid-X-receptor (FXR) signaling pathway - cell viability counter screen (AID 743218); note: nearly all actives have a fitted effect of over 45% in size
Method in brief: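 HEK 293T FXR-bla cells; 5 h pre-incubation, 16 h compound exposure at 37 C; LiveBLAzer substrate 2 h RT, then CellTiter-Glo 30 min RT, luminescence.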

[20] = molecular target: Peroxisome proliferator-activated receptor delta (Homo sapiens) (UniProt Q03181); test: qHTS assay to identify small molecule agonists of the peroxisome proliferator-activated receptor delta (PPARd) signaling pathway (AID 743212; calls by dose curve)
Method in brief: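 A PPARd-bla HEK293H line with beta-lactamase under an Upstream Activator Sequence is treated with compounds at 37 C. Substrate loading for 2 h at room temperature precedes the fluorescence measurement.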

Measured: Potency

CCCNCC(O)COc1ccccc1C(=O)CCc1ccccc1 (stereo not given)
inactive: [1] | [2] | [3] | [4] | [5] | [6] | [7] | [8]

CN(C)CCN(Cc1ccc(Cl)cc1)c1ccccn1
inactive: [1] | [2] | [9] | [3] | [10] | [5] | [6] | [11] | [12] | [13] | [14] | [8]

COc1ccnc(CS(=O)c2nc3ccc(OC(F)F)cc3[nH]2)c1OC (stereo not given)
inactive: [1] | [15] | [9] | [16] | [3] | [4] | [5] | [6] | [17] | [18] | [11] | [19] | [14]

c1ccc(-c2ccccn2)nc1
inactive: [1] | [2] | [3] | [4] | [5] | [17] | [20] | [18] | [11] | [19] | [14] | [7] | [8]

C[Si](C)(CCCN)O[Si](C)(C)CCCN
inactive: [1] | [15] | [9] | [3] | [4] | [5] | [6] | [17] | [20] | [18] | [11] | [14] | [8]

CCCCCCCCCc1ccc(OCCOCCO)cc1
active: [1] 21.1 µM and 22.8 µM | [10] 1.62 µM | [5] 23 µM | [18] 20.5 µM
inactive: [2] | [9] | [20] | [13] | [8]

CCCCc1ncc(/C=C(\Cc2cccs2)C(=O)O)n1Cc1ccc(C(=O)O)cc1
inactive: [1] | [2] | [3] | [5] | [17] | [18] | [19] | [14] | [8]

COc1ccc(C)cc1[N+](=O)[O-]
inactive: [1] | [2] | [9] | [3] | [4] | [5] | [6] | [17] | [18] | [12] | [19] | [13] | [7]

Cn1c(=O)cc(Oc2ccc(F)cc2F)c2cnc(NCC(C)(C)O)nc21
inactive: [1] | [2] | [9] | [3] | [4] | [17] | [20] | [18] | [13]
active: [10] 30.6 µM | [12] 43.6 µM

C=CC(=O)OCCOCCOCCOCCOC(=O)C=C
active: [1] 13.8 µM and 19.2 µM | [10] 24.5 µM and 27.1 µM | [5] 34.8 µM | [17] 54.4 µM
inactive: [2] | [3] | [4] | [18] | [14]
